Of roughly 7,900 targets only a part is listed; those with a hit were picked by preference. About 0.6% of all pairs of compound and target were hits. A number with no mark means an inactive call.
Key:
Test in all cases: log2 fold change, soluble protein after heating vs DMSO (PISA); higher = thermal stabilisation; K562 cells, 10 uM, 30 min; active = over 0.2 and 3.5 SD of the protein, either way, in both replicates (recomputed)
[1] = compound: C1=CC=C(C=C1)[C@H](COC2=CC3=C(C=C2)NC(=O)N3)NC(=O)C4=CC=CN(C4=O)CC5=CC(=C(C=C5)F)F
How it was run: (§1)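 Values are thermal stability changes relative to control samples and are taken from duplicates. They are stated as log2 fold changes. Before quantification by TMTpro 16plex LC-MS/MS with equalised channel sums, K562 cells at 2×10^6 cells/mL were treated with 10 μM compound for 30 min, heated in aliquots for 3 min across 48°C-58°C, pooled, extracted in PBS with 0.5% NP-40 at 4°C, and centrifuged at 21,000xg for 90 min to give the soluble supernatant.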

[2] = compound: CC1=C(SC2=C1C(=N[C@H](C3=NN=C(N32)C)CC(=O)N)C4=CC=C(C=C4)Cl)C
How it was run: as §1

[3] = compound: CC1=C2C(=CC=C1)N=C(N(C2=O)C3=CC=CC=C3C)CN4C=NC5=C(N=CN=C54)N
How it was run: as §1

[4] = compound: Cc1sc2c(c1C)C(c1ccc(Cl)cc1)=N[C@@H](CC(=O)OC(C)(C)C)c1nnc(C)n1-2
How it was run: as §1

[5] = compound: c1ccc([C@@H]2C[C@H]2NC2CCNCC2)cc1
How it was run: as §1

Sequence of UniProt Q96JB3 (Q96JB3 whole entry, looked up): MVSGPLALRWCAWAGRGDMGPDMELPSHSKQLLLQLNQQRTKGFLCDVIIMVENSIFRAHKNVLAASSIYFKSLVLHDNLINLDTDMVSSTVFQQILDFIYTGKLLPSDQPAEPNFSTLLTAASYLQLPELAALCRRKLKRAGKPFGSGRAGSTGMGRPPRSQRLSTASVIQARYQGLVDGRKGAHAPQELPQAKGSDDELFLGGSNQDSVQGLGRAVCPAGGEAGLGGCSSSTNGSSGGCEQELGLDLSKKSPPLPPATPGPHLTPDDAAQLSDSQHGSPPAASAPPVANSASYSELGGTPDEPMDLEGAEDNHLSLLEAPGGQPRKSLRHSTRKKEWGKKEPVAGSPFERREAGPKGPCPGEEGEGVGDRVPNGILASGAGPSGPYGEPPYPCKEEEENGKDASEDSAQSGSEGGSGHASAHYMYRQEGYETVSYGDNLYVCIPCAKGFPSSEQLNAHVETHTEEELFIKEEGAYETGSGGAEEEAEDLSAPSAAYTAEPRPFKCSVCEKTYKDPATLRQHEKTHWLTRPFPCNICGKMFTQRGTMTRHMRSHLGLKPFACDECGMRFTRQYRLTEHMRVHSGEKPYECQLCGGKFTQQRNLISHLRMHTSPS
Sequence of UniProt Q53GQ0 (Q53GQ0 whole entry, looked up): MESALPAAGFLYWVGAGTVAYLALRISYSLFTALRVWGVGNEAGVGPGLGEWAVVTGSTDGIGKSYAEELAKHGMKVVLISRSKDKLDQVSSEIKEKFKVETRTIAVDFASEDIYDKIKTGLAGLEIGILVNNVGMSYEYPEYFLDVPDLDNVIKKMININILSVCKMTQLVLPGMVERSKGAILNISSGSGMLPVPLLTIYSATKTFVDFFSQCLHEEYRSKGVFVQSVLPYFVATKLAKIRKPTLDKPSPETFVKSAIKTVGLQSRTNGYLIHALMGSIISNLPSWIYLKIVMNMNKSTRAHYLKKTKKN
Sequence of UniProt Q8WUI4 (Q8WUI4 whole entry, looked up): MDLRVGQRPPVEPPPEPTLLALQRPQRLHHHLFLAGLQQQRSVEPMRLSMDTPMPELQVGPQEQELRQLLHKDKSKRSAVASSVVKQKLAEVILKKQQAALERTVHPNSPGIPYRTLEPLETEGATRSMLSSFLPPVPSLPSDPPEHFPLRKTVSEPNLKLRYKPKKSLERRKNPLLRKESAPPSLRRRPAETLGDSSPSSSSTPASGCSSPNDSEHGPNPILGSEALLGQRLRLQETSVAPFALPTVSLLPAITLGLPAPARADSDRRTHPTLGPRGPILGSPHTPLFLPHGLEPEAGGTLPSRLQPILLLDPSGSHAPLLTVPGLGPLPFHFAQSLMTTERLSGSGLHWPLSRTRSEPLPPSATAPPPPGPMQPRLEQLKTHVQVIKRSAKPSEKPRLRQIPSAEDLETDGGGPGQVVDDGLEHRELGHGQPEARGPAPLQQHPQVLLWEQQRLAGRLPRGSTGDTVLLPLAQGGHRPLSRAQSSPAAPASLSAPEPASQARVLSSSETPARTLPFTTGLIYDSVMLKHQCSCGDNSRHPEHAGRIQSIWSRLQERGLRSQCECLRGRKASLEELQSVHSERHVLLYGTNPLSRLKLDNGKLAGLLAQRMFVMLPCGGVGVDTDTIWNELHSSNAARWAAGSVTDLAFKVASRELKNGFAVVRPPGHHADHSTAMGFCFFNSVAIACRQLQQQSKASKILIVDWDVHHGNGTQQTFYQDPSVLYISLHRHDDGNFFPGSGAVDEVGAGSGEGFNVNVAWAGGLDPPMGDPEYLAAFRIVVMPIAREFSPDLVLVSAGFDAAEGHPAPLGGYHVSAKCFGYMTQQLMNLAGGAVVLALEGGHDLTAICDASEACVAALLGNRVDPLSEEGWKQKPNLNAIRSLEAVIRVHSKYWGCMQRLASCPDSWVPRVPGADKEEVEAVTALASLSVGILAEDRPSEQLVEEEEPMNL
Sequence of UniProt O00165 (O00165 whole entry, looked up): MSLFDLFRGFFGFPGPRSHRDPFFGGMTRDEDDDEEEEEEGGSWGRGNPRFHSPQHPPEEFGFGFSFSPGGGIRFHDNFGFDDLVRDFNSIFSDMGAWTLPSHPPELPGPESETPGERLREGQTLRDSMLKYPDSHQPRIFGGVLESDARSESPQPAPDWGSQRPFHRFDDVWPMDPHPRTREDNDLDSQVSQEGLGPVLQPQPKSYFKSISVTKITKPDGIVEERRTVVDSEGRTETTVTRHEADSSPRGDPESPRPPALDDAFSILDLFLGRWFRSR
Sequence of UniProt Q9H0R8 (Q9H0R8 whole entry, looked up): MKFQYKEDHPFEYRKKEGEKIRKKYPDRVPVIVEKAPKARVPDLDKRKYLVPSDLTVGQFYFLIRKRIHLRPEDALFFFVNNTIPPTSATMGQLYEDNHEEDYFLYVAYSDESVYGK
Sequence of UniProt Q9H4A6 (Q9H4A6 whole entry, looked up): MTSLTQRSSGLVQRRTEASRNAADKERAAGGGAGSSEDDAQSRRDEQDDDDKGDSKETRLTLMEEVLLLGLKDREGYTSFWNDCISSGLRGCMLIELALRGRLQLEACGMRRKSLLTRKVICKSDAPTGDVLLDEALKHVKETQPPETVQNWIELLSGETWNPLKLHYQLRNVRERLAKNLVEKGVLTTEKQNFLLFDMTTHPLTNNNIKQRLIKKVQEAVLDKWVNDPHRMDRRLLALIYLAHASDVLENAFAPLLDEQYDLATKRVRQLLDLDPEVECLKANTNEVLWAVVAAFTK
Sequence of UniProt P52655 (P52655 whole entry, looked up): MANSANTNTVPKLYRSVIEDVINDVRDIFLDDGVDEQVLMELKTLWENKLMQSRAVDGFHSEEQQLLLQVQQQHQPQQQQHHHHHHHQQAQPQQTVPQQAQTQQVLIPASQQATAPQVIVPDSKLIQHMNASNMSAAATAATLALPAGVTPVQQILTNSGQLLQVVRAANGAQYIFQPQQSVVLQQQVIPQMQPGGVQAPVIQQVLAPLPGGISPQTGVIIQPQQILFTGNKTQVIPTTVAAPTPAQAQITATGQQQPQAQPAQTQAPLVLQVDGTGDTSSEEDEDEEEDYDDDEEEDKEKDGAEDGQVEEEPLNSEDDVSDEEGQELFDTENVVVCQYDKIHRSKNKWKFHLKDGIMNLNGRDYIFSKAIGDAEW
Sequence of UniProt Q5JWF2 (Q5JWF2 whole entry, looked up): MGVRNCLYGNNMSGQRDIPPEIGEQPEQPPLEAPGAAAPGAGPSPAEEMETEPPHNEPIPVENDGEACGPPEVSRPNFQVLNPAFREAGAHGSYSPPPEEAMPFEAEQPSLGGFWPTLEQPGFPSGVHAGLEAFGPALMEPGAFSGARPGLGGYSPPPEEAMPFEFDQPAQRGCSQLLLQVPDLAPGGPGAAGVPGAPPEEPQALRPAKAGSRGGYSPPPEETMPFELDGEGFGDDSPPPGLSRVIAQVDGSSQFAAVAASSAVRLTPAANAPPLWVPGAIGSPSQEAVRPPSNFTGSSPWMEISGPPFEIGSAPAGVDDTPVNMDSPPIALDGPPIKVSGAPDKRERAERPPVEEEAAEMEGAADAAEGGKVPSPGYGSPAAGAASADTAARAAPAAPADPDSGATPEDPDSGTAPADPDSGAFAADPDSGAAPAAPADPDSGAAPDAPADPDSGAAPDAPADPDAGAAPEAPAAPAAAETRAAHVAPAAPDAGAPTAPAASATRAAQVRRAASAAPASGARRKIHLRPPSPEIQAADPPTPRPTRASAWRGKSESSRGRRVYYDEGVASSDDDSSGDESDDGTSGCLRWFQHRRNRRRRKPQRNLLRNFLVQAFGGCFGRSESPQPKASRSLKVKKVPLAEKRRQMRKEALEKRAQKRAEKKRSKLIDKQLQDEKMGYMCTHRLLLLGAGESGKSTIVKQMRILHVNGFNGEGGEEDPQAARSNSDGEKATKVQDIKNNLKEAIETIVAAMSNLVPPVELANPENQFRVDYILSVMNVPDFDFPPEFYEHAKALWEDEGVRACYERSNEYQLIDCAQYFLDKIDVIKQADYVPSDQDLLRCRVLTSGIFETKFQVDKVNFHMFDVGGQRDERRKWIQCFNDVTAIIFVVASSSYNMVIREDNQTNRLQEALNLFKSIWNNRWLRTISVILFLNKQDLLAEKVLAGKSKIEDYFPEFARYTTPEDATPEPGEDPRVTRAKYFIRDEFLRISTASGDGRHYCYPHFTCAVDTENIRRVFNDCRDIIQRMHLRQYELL
Sequence of UniProt O00458 (O00458 whole entry, looked up): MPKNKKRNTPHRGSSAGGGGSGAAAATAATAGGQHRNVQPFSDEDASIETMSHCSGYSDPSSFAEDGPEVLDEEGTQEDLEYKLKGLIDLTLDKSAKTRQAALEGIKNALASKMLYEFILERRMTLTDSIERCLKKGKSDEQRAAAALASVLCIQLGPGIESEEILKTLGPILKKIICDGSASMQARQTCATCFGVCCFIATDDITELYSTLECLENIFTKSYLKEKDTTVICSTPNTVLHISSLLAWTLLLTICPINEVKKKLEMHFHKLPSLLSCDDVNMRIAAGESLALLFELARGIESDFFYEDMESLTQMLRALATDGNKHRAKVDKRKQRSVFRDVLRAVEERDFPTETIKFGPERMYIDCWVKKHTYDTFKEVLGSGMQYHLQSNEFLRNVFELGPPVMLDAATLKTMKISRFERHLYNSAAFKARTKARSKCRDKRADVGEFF
Sequence of UniProt P69905 (P69905 whole entry, looked up): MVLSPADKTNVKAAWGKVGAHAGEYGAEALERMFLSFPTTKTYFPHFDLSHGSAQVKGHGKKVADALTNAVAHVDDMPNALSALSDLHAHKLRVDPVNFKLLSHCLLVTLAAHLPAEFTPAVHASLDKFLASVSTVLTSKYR
Sequence of UniProt Q13907 (Q13907 whole entry, looked up): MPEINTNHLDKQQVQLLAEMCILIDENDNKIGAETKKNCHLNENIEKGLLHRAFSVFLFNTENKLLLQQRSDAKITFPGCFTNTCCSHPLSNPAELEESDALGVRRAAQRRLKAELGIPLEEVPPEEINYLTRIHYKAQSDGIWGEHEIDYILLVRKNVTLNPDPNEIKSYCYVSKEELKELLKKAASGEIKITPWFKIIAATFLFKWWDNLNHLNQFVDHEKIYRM

Target | log2 fold change [1] | log2 fold change [2] | log2 fold change [3] | log2 fold change [4] | log2 fold change [5]
HEATR5B (UniProt Q9P2D3) | -0.029 | -0.015 | 0.052 | -0.071 | 0.016
GTF2A1 (UniProt P52655) | 0.04 | -0.021 | -0.01 | -0.004 | -0.006
HSD17B12 (UniProt Q53GQ0) | 0.013 | 0.061 | 0.066 | 0.042 | -0.008
HRC (UniProt P23327) | 0.026 | -0.042 | 0.055 | 0.014 | 0.033
IDI1 isoform 2 (UniProt Q13907) | -0.024 | 0.024 | 0.037 | 0.003 | -0.007
GOLPH3 (UniProt Q9H4A6) | -0.035 | 0.06 | 0.04 | -0.077 | -0.021
IFRD1 (UniProt O00458) | -0.011 | -0.069 | 0.049 | 0.02 | 0.004
HMGCR isoform 3 (UniProt P04035) | -0.011 | 0.034 | 0.045 | 0.111 | 0.043
HAX1 (UniProt O00165) | -0.112 | -0.008 | 0.063 | 0.008 | -0.002
GSK3B isoform 2 (UniProt P49841) | 0 | 0.083 | 0.026 | -0.016 | -0.008
GABARAPL1 isoform 2 (UniProt Q9H0R8) | 0.02 | 0.094 | 0.073 | -0.022 | -0.036
FBXO42 (UniProt Q6P3S6) | -0.022 | 0.017 | 0.094 | 0.141 | 0.077
GTF2E1 (UniProt P29083) | -0.086 | 0.089 | 0.136 | -0.052 | 0.034
GIGYF2 (UniProt Q6Y7W6) | -0.006 | 0.057 | 0.057 | 0.012 | -0.046
GGA2 (UniProt Q9UJY4) | -0.023 | 0.014 | -0.035 | 0.041 | -0.047
FAT2 (UniProt Q9NYQ8) | -0.092 | 0.669 (active) | 0.163 | -0.091 | -0.218
GNAS (UniProt Q5JWF2) | 0.016 | -0.008 | 0.045 | -0.038 | 0.013
FKBP4 (UniProt Q02790) | -0.032 | 0.042 | 0.037 | 0.004 | -0.029
GDI1 (UniProt P31150) | -0.025 | 0.054 | 0.043 | -0.022 | -0.025
HDAC7 isoform 5 (UniProt Q8WUI4) | -0.008 | 0.039 | -0.004 | -0.026 | -0.003
HIC2 (UniProt Q96JB3) | 0.163 | -0.053 | -0.048 | 0.205 | 0.078
H3-3A (UniProt P84243) | -0.004 | 0.053 | 0.154 | -0.058 | -0.102
HBA1 (UniProt P69905) | -0.003 | 0.163 | 0.005 | -0.167 | -0.023
FDXR isoform 7 (UniProt P22570) | -0.069 | 0.106 | 0.038 | -0.037 | -0.01
